In PubChem BioAssay:
Values without a mark were called inactive. The source made the active and inactive calls. Unless noted, no stated cut-off is given here; in the data, active means inhibition above about 33%; inactive means the rest.

What was measured:
[1] = molecular target: Nuclear receptor coactivator 3 (Homo sapiens) (UniProt Q9Y6Q9); assay: SRC3 coactivator transcriptional activity inhibitors, confirmation, cell-based, luminescence, quadruplicate (AID 588792;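 active means mean inhibition over 43.08%, the solvent-only control mean plus 3 SD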;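 further: 0% = DMSO treated cells and 100% = gossypol at 36 µM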); conditions: HEK293 GAL4-SRC3 luciferase reporter, at 3.6 µM, active compounds read high
Nuclear receptor coactivator 3 (Homo sapiens), sequence (Q9Y6Q9 whole entry, looked up, the tested form may be a part): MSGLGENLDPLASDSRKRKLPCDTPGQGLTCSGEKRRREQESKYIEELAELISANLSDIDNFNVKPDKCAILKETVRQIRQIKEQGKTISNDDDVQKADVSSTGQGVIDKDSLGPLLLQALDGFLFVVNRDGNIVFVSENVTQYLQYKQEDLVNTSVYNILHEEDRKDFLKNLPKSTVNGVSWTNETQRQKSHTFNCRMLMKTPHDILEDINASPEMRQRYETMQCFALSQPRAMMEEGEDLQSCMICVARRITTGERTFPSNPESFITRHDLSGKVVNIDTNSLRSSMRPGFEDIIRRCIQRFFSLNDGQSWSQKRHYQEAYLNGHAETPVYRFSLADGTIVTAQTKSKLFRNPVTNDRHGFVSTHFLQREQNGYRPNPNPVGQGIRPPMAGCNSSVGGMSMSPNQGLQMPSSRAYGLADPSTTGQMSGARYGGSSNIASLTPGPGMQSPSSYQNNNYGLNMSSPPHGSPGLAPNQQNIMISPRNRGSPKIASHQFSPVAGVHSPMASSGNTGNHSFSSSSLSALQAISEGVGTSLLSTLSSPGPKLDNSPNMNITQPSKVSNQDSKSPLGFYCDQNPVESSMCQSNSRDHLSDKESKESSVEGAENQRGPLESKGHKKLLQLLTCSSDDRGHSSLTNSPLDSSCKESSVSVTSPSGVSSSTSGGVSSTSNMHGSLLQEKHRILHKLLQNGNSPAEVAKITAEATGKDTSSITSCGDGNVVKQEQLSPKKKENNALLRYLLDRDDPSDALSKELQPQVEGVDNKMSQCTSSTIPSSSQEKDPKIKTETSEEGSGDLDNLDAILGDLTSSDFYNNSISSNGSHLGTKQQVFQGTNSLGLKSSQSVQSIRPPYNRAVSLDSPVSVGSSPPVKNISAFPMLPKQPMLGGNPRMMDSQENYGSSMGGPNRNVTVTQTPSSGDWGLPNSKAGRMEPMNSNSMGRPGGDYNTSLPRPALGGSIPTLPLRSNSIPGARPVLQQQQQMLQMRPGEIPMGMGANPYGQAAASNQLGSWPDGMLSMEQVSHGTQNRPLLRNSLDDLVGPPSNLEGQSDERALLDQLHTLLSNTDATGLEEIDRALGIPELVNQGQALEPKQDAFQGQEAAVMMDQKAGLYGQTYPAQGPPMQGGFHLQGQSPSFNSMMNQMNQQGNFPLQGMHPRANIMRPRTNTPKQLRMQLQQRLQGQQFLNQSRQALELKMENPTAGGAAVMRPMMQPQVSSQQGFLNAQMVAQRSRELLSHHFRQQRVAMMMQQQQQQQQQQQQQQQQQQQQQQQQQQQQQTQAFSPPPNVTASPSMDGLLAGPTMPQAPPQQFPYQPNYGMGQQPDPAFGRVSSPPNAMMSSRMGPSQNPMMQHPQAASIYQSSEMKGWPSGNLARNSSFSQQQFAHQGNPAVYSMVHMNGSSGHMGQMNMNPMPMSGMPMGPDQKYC

[2] = tested on: transactivating tegument protein VP16 (Human herpesvirus 1), Gal4-VP16 luciferase reporter; assay: VP16 transactivation inhibitors, counter-screen for SRC3 inhibitor project, cell-based, luminescence, high throughput (AID 588794; in the data active means inhibition above about 30%); conditions: mammalian cells, VP16-driven luciferase reporter luminescence; at 3.6 µM; active compounds read high
[3] = molecular target: Nuclear receptor coactivator 1 (Homo sapiens) (UniProt Q15788); assay: SRC1 coactivator transcriptional activity inhibitors, confirmation, cell-based, luminescence, quadruplicate (AID 588820;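 active means mean inhibition above 46.68%, the untreated control wells mean plus 3 SD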;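 further: 0% = DMSO wells and 100% = gossypol 36 µM treated wells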); conditions: HEK293 GAL4-SRC1 luciferase reporter, at 3.6 µM, active compounds read high
Nuclear receptor coactivator 1 (Homo sapiens), sequence (Q15788 whole entry, looked up, the tested form may be a part): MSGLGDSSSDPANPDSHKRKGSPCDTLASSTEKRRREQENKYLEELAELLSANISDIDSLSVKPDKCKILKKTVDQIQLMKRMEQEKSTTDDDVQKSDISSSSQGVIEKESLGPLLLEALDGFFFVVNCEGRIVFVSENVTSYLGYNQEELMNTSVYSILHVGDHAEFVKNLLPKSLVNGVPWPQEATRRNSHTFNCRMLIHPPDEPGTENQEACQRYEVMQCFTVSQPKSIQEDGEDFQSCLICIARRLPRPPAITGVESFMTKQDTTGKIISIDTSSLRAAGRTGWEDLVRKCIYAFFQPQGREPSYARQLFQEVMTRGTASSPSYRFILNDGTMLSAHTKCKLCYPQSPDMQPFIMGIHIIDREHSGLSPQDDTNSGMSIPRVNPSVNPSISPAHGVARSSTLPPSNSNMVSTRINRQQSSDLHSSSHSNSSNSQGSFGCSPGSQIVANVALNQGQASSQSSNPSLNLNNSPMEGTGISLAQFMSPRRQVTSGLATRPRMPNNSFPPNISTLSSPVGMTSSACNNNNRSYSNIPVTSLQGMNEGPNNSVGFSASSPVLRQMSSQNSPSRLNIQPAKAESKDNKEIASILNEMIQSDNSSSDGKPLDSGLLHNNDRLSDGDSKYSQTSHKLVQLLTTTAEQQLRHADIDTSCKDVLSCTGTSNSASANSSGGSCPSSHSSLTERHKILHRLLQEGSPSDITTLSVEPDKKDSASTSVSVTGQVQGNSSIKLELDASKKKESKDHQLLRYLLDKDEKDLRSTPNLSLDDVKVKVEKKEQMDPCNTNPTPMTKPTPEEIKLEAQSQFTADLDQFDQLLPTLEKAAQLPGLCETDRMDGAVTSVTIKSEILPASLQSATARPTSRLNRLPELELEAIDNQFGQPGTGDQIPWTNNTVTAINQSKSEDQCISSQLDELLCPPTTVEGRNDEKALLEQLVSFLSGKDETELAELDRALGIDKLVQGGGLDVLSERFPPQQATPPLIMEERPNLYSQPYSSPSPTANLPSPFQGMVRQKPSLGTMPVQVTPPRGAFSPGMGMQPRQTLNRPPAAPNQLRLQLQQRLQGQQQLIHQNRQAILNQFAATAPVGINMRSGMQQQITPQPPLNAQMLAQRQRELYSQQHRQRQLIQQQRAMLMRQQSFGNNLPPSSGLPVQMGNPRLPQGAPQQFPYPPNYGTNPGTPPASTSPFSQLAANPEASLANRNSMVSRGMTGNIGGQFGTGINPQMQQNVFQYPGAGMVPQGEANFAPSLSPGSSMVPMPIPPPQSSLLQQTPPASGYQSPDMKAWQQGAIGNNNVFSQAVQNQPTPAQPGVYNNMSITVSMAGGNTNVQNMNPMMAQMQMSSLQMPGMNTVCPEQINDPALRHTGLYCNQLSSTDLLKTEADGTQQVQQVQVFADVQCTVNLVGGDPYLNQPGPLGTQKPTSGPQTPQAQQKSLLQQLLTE

[4] = VP16 transactivation inhibitors, counter-screen for SRC1 inhibitor project, cell-based, luminescence, high throughput (AID 588824; in the data active means inhibition above about 25%); conditions: cell-based VP16 transactivation luciferase luminescence; at 3.6 µM; active compounds read high
[5] = StAR promoter reporter inhibitors, counter-screen for LRH-1 inverse agonist project, cell-based, luminescence, high throughput (AID 651611; in the data active means inhibition above about 28%); conditions: StAR promoter luciferase reporter counterscreen, at 3.6 µM, active compounds read high
[6] = molecular target: Nuclear receptor subfamily 5 group A member 2 (Homo sapiens) (UniProt O00482); assay: LRH-1 (NR5A2) inverse agonists, retest, confirmation, cell-based, luminescence (AID 651613; in the data active means inhibition above about 42%;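 further: HEK293T cells co-transfected with LRH-1 and StAR promoter luciferase reporter; 0% = vehicle wells and 100% = parental cells lacking receptor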); conditions: cell-based LRH-1 luciferase reporter, inverse agonism; at 3.6 µM; active compounds read high
Nuclear receptor subfamily 5 group A member 2 (Homo sapiens), sequence (O00482 whole entry, looked up): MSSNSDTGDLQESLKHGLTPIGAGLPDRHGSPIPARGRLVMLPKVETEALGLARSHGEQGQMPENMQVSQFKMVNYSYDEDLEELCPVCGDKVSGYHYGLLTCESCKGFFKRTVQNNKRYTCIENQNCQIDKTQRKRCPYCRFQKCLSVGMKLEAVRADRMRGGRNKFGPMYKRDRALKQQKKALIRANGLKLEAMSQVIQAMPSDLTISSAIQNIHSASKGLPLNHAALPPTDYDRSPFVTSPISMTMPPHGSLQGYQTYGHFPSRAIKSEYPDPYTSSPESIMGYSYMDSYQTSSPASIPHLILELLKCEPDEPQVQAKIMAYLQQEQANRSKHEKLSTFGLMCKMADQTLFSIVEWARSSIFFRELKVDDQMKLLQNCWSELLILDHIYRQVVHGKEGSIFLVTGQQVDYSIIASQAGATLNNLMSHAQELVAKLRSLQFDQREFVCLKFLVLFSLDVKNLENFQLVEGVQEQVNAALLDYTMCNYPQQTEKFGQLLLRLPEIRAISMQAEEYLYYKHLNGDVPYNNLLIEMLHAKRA

[7] = molecular target: Steroidogenic factor 1 (Homo sapiens) (UniProt Q13285); assay: SF1 (NR5A1) inverse agonists, counter-screen for LRH-1 inverse agonist project, cell-based, luminescence, high throughput (AID 651614; in the data active means inhibition above about 44%;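 further: cells cotransfected with StAR promoter reporter and SF1 expression vector; 0% = vehicle on cells with receptor and 100% = vehicle on cells lacking receptor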); conditions: cell-based SF1 luciferase reporter, at 3.6 µM, active compounds read high
Steroidogenic factor 1 (Homo sapiens), sequence (Q13285 whole entry, looked up, the tested form may be a part): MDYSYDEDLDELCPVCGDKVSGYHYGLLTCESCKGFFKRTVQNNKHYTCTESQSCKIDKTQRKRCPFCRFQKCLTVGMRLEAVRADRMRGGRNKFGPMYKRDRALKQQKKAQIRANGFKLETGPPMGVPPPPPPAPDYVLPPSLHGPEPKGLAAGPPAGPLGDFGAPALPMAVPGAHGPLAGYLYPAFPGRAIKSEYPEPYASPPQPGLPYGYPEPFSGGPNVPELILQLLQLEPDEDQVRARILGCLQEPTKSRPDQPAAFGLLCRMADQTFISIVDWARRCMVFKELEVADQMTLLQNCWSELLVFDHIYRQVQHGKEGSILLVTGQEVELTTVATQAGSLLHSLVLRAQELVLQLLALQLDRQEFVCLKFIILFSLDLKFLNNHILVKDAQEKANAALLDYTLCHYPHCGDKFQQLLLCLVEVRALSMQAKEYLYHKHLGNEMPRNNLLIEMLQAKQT

[8] = VP16 transactivation reporter inhibitors, counter-screen for LRH-1 inverse agonist project, cell-based, luminescence, high throughput (AID 651615); conditions: Gal4-VP16 luciferase reporter cells, at 3.6 µM, active compounds read high
[9] = tested on: transactivating tegument protein VP16 (Human herpesvirus 1); assay: VP16 transactivation reporter inhibitors, counter-screen for SRC2 inhibitor project, cell-based, luminescence, single concentration (AID 652007; in the data active means inhibition above about 36%); conditions: cell-based VP16 transactivation luciferase reporter, at 8.9 µM, active compounds read high
[10] = molecular target: Nuclear receptor coactivator 2 (Homo sapiens) (UniProt Q15596); assay: SRC2 coactivator transcriptional activity inhibitors, confirmation, cell-based, luminescence, HEK293, triplicate (AID 652008;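 active means mean inhibition above 46.5%, the solvent-only control mean plus 3 SD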;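 further: 0% = DMSO-treated cells and 100% = Gossypol at 36 µM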); conditions: HEK293 GAL4-SRC2 luciferase reporter, at 8.9 µM, active compounds read high

Compound: CC(C)(C)c1ccc(C(=O)O/N=C(\N)c2ccccn2)cc1
- inhibition [1]: 85.4% (active)
- inhibition [2]: 77.2% (active)
- inhibition [3]: 64.9% (active)
- inhibition [4]: 67.5% (active)
- inhibition [5]: 61.1% (active)
- inhibition [6]: 45.8% (active)
- inhibition [7]: 58.5% (active)
- inhibition [8]: 62.5% (active)
- inhibition [9]: 83.1% (active)
- inhibition [10]: 94.4% (active)

Compound: O=C1N(c2ccccc2)C[C@@H]2C[C@@H](c3cc4ccccc4o3)N3CCC[C@@]123
- inhibition [1]: 95.3% (active)
- inhibition [2]: 96.3% (active)
- inhibition [3]: 74.5% (active)
- inhibition [4]: 94.7% (active)
- inhibition [5]: 90.4% (active)
- inhibition [6]: 109% (active)
- inhibition [7]: 98% (active)
- inhibition [8]: 98.4% (active)
- inhibition [9]: 47.8% (active)
- inhibition [10]: 43.3%

Compound: O=C(COC(=O)c1ccc[nH]c1=O)Nc1ccc(N2CCCCC2)cc1
- inhibition [1]: 54.4% (active)
- inhibition [2]: 20.8%
- inhibition [3]: 42.2%
- inhibition [4]: 5.72%
- inhibition [5]: 42.1% (active)
- inhibition [6]: 55% (active)
- inhibition [7]: 41%
- inhibition [8]: 6.65%
- inhibition [9]: 45.1% (active)
- inhibition [10]: 90.5% (active)

Compound: O=C(CN1C(=O)c2ccccc2S1(=O)=O)c1ccc2c(c1)OCCO2
- inhibition [1]: 87.8% (active)
- inhibition [2]: 89.7% (active)
- inhibition [3]: 64% (active)
- inhibition [4]: 84.8% (active)
- inhibition [5]: 85.1% (active)
- inhibition [6]: 86.3% (active)
- inhibition [7]: 84.5% (active)
- inhibition [8]: 84.4% (active)
- inhibition [9]: 91.4% (active)
- inhibition [10]: 95.2% (active)

Compound: O=C(CN1C(=O)c2ccccc2S1(=O)=O)c1ccc2c(c1)OCCCO2
- inhibition [1]: 93.3% (active)
- inhibition [2]: 92.4% (active)
- inhibition [3]: 82.5% (active)
- inhibition [4]: 91.8% (active)
- inhibition [5]: 91% (active)
- inhibition [6]: 99.8% (active)
- inhibition [7]: 92.4% (active)
- inhibition [8]: 90.3% (active)
- inhibition [9]: 94.4% (active)
- inhibition [10]: 98% (active)

Compound: CC(C)c1ccc(-c2nc3ccccc3s2)cc1
- inhibition [1]: 80.1% (active)
- inhibition [2]: 73.8% (active)
- inhibition [3]: 56% (active)
- inhibition [4]: 53.8% (active)
- inhibition [5]: 78.9% (active)
- inhibition [6]: 42.9% (active)
- inhibition [7]: 74.5% (active)
- inhibition [8]: 51.7% (active)
- inhibition [9]: 64.7% (active)
- inhibition [10]: 86.8% (active)

Compound: CNC1=C(N(C(C)=O)c2ccc(Br)cc2)C(=O)c2ccccc2C1=O
- inhibition [1]: 82.4% (active)
- inhibition [2]: 84.8% (active)
- inhibition [3]: 74.2% (active)
- inhibition [4]: 84.8% (active)
- inhibition [5]: 76.4% (active)
- inhibition [6]: 97.4% (active)
- inhibition [7]: 90.8% (active)
- inhibition [8]: 89.3% (active)
- inhibition [9]: 18.5%
- inhibition [10]: 48.9% (active)

Compound: Cc1[nH]c2ccccc2c(=O)c1C(=O)/C=C/c1ccccc1
- inhibition [1]: 76.1% (active)
- inhibition [2]: 58% (active)
- inhibition [3]: 73.7% (active)
- inhibition [4]: 59.6% (active)
- inhibition [5]: 76.2% (active)
- inhibition [6]: 90.2% (active)
- inhibition [7]: 82.9% (active)
- inhibition [8]: 77.8% (active)
- inhibition [9]: 39% (active)
- inhibition [10]: 72.7% (active)

Compound: Nc1ncnc2c(C3OC(CO)C(O)C3O)scc12 (stereo not given)
- inhibition [1]: 90.7% (active)
- inhibition [2]: 95.1% (active)
- inhibition [3]: 78.5% (active)
- inhibition [4]: 94.9% (active)
- inhibition [5]: 89.2% (active)
- inhibition [6]: 107% (active)
- inhibition [7]: 96.5% (active)
- inhibition [8]: 92.9% (active)
- inhibition [9]: 62.8% (active)
- inhibition [10]: 57.2% (active)

Compound: Cc1ccc(Nc2nc(N)nc(CCl)n2)c(C)c1
- inhibition [1]: 74% (active)
- inhibition [2]: 32.8% (active)
- inhibition [3]: 38.6%
- inhibition [4]: 28.1% (active)
- inhibition [5]: 20%
- inhibition [6]: 58.7% (active)
- inhibition [7]: 29.4%
- inhibition [8]: 56% (active)
- inhibition [9]: -27.8%
- inhibition [10]: 40.4%

Compound: Nc1ccc(Oc2cccc(Oc3ccc(N)cc3)c2)cc1
- inhibition [1]: 43.4% (active)
- inhibition [2]: 29.6% (active)
- inhibition [3]: 24.3%
- inhibition [4]: 27.6% (active)
- inhibition [5]: 47.8% (active)
- inhibition [6]: 75.6% (active)
- inhibition [7]: 67.8% (active)
- inhibition [8]: 47.5% (active)
- inhibition [9]: 88.8% (active)
- inhibition [10]: 92.8% (active)

Compound: COc1ccc(CNC(=O)c2cccc3c(-c4cccc(C(N)=O)c4)coc23)cc1OC
- inhibition [1]: 30.4%
- inhibition [2]: 52% (active)
- inhibition [3]: 3.09%
- inhibition [4]: 50.2% (active)
- inhibition [5]: 62.9% (active)
- inhibition [6]: 69.7% (active)
- inhibition [7]: 68.7% (active)
- inhibition [8]: 73.6% (active)
- inhibition [9]: 34.4%
- inhibition [10]: 37.8%

Compound: Cc1ccc(C#N)c(SCc2nnc(-c3ccc(Cl)cc3)o2)n1
- inhibition [1]: 67.8% (active)
- inhibition [2]: 54.9% (active)
- inhibition [3]: 30.4%
- inhibition [4]: 28.1% (active)
- inhibition [5]: 30.7% (active)
- inhibition [6]: -14.8%
- inhibition [7]: 21.1%
- inhibition [8]: 7.27%
- inhibition [9]: 59.4% (active)
- inhibition [10]: 85.4% (active)

Compound: CN(C(=O)COc1ccccc1C(=O)NCCOc1ccccc1)c1ccccc1
- inhibition [1]: 20.1%
- inhibition [2]: 32.4% (active)
- inhibition [3]: -24.3%
- inhibition [4]: 32.8% (active)
- inhibition [5]: 63.6% (active)
- inhibition [6]: 31.8%
- inhibition [7]: 54.3% (active)
- inhibition [8]: 37.1% (active)
- inhibition [9]: 36.4% (active)
- inhibition [10]: 47.3% (active)
